# Measured values published in PubChem BioAssay (Tox21).
# Several values for one entry are separate records, joined by “and”; a condition that tells them apart may be missing. Equal values may be shown once. Records with an inconclusive call do not appear. Activity calls are given as the source filed them. Calls follow the shape of the dose curve; as a rule, active = well fitted curve in the direction sought with a large enough effect in the repeat runs; inconclusive = weak or mixed curves; inactive = no such curve, though single readings can be large; an effect the other way counts as inactive or inconclusive.
# Molecular target: Cytochrome P450 1A2 (Homo sapiens) (UniProt P05177)
# Sequence (P05177 whole entry, looked up): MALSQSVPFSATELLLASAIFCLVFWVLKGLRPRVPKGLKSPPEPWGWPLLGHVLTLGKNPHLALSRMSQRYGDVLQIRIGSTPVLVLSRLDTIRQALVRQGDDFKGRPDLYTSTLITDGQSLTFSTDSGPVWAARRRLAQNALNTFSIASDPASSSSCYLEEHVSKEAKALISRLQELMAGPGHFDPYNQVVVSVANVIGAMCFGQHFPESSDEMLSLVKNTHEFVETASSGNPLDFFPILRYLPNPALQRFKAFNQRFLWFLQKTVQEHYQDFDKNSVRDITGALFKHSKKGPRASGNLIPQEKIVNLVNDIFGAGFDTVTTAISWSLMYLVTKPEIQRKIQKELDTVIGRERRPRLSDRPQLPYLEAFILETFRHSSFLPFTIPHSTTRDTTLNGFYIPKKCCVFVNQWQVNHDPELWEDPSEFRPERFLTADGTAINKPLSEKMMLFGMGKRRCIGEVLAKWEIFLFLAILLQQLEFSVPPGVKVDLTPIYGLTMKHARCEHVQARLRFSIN
# Experiment: Cytochrome P450 Family 1 Subfamily A Member 2 (CYP1A2) small molecule antagonists: luciferase reporter qHTS assay (AID 1671199)
# Conditions: P450-Glo CYP1A2 enzyme, luciferin luminescence, 1 h; series mostly up to 115 µM; activity change, negative = inhibition: at the top concentration
# In short: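 Room-temperature CYP1A2 reaction with proluciferin substrate: compounds added from DMSO, 10 min preincubation, NADPH regeneration for 1 h. Luciferin detection reagent then added; luminescence recorded as RLU.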
# % is scaled to controls: 0 for no effect and ±100 for the full control effect; potency is read from the fitted curve at half-maximal effect.
# Also: nearly all actives have a fitted effect of over 50% in size.
SMILES,"activity change, negative = inhibition",Potency
CCC(C)c1ccccc1 (stereo not drawn),-22.3% (inactive),
SCCCCCCCCS,-8.47% (inactive),
COCC(=O)O[C@]1(CCN(C)CCCc2nc3ccccc3[nH]2)CCc2cc(F)ccc2[C@@H]1C(C)C,-20.2% [at 53 µM] (inactive),
CCCCCCCC/C=C\CCCCCCCC(=O)OCCOC(=O)CCCCCCC/C=C\CCCCCCCC,,52.2 µM (active)
C=CC(C)(CCC=C(C)C)OC(=O)/C=C/c1ccccc1 (stereo not drawn),,31.7 µM (active)
CCCCCCCOC(=O)c1ccc(O)cc1,,5.64 µM (active) and 20 µM (active)
CCCCCCCCCCCCN(CCO)CCO,,11.2 µM (active)
C=C(c1ccc(C(=O)O)cc1)c1cc2c(cc1C)C(C)(C)CCC2(C)C,,inactive
CNC(=O)c1cc(Oc2ccc(NC(=O)Nc3ccc(Cl)c(C(F)(F)F)c3)cc2)ccn1,0.509% [at 53 µM] (inactive),
Cc1ccc2ccc3cccc4ccc1c2c34,,0.563 µM (active)
CC(C)c1ccc(O)c(C(C)C)c1,,31.7 µM (active)
CC(C)=CCCC(C)CCOC(=O)C(C)C (stereo not drawn),-21.8% (inactive),
CC=O,,37.2 µM (active)
CC(C(O)c1ccccc1)N(C)CCOC(c1ccccc1)c1ccccc1 (stereo not drawn),-15.1% [at 53 µM] (inactive),
COc1ccccc1OCCNCC(O)COc1cccc2[nH]c3ccccc3c12 (stereo not drawn),,8.12 µM (active)
Clc1ccc(C(Cn2ccnc2)OCc2ccsc2Cl)c(Cl)c1 (stereo not drawn),,4.56 µM (active)
CCCSS/C(CCO)=C(\C)N(C=O)Cc1cnc(C)nc1N,4.28% [at 53 µM] (inactive),
COc1cc(C(=O)NS(=O)(=O)c2ccccc2C)ccc1Cc1cn(C)c2ccc(NC(=O)OC3CCCC3)cc12,-4.13% [at 53 µM] (inactive),
CC(=O)Oc1ccc(C2(c3ccc(OC(C)=O)cc3)Oc3ccccc3NC2=O)cc1,1.41% [at 53 µM] (inactive),

SMILES,"activity change, negative = inhibition",Potency
Clc1cccnc1,,35.6 µM (active)
Cc1ccc(N)cc1O,,11.1 µM (active)
O=S(O)O,-6.76% [at 23.6 µM] (inactive),
C=C[C@](C)(O)CC[C@@H]1[C@@]2(C)CCCC(C)(C)[C@@H]2CC[C@@]1(C)O,,31.7 µM (active)
CC(C)(C)CC(C)(C)c1ccccc1O,,35.8 µM (active)
Nc1cc(Cl)c([N+](=O)[O-])cc1O,,19.9 µM (active)
CSc1ccc2c(c1)N(CCC1CCCCN1C)c1ccccc1S2 (stereo not drawn),,28.1 µM (active) and 15.5 µM (active)
CCCCOCC,-18.1% (inactive),
CCCCCCCCCCCCCCNCCO,,28.8 µM (active)
CC(C)(c1cc(Br)c(O)c(Br)c1)c1cc(Br)c(O)c(Br)c1,,inactive
O=C1NCCN1CCN1CCC(c2cn(-c3ccc(F)cc3)c3ccc(Cl)cc23)CC1,-0.213% [at 53 µM] (inactive),
C/C=C/C=N/NC(=O)c1ccncc1,-12.3% [at 53 µM] (inactive),
CCOC(OCC)C(=O)c1ccccc1,,31.7 µM (active)
CC(C)c1cccc(C(C)C)c1N1C(=O)c2ccc(O)cc2C1=O,-18.5% (inactive),
COc1ccc2sc(C(=O)Nc3nnn[nH]3)c(OC(C)C)c2c1,-11.1% (inactive),
Cc1c(-c2ccc(O)cc2)n(Cc2ccc(OCCN3CCCCCC3)cc2)c2ccc(O)cc12,13.6% [at 53 µM] (inactive),
CCCCCCOc1cc(C)c(O)c(C)c1C,,11.4 µM (active)
C[n+]1c2cc(N)ccc2cc2ccc(N)cc21 (tested in a mixture with another compound),,2.19 µM (active)
CCN(CC)CCSC(=O)C(c1ccccc1)c1ccccc1,,15.5 µM (active)

# Molecular target: Voltage-gated inwardly rectifying potassium channel KCNH2 (Homo sapiens) (UniProt Q12809)
# Sequence (Q12809 whole entry, looked up): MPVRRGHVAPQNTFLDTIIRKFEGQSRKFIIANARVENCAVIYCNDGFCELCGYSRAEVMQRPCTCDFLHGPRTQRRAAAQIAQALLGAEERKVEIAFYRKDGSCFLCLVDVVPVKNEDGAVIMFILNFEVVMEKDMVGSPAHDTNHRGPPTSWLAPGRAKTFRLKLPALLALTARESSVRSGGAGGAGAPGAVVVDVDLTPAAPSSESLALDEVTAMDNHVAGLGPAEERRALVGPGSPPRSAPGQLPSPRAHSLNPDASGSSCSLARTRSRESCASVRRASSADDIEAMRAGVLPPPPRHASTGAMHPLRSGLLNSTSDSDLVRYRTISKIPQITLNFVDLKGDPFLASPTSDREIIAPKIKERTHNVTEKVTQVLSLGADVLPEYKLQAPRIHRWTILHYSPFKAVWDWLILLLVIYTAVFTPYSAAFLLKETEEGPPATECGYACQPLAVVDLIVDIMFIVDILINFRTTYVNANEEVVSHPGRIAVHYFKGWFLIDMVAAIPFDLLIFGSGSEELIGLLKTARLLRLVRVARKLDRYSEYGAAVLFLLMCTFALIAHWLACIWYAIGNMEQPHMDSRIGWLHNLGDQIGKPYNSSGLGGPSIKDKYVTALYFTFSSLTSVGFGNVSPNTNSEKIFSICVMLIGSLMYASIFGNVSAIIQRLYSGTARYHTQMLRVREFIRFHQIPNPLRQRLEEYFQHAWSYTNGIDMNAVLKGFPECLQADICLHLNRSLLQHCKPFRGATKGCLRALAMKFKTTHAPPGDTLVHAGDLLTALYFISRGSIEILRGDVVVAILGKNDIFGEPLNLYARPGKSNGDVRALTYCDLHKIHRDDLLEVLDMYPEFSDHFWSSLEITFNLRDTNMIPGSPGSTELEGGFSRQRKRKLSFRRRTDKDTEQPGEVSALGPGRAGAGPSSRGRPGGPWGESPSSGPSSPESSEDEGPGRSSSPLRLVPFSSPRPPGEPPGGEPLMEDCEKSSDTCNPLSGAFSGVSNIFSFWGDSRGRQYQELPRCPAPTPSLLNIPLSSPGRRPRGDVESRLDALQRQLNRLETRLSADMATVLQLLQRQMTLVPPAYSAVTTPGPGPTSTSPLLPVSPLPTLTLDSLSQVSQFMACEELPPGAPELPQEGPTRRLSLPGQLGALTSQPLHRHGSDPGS
# Experiment: Human Ether-a-go-go-Related Gene (hERG) channel small molecule antagonists: fluorescence cell-based qHTS assay (AID 1671200);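 as to activity change, negative = inhibition: hERG-expressing U2OS cells given a thallium stimulus after FluxOR II dye loading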
# Conditions: hERG-U2OS cells, FluxOR thallium flux fluorescence; series mostly up to 76.8 µM; activity change, negative = inhibition: at the top concentration
# In short: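 Quantitative HTS in hERG-U2OS cells: thallium entry through the channel reports activity, read as continuous 480/540 nm fluorescence over 2 min after stimulus addition.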
SMILES,"activity change, negative = inhibition",Potency
CCC(C)c1ccccc1 (stereo not drawn),5.96% (inactive),
SCCCCCCCCS,-13.6% (inactive),
C=CC(C)(CCC=C(C)C)OC(=O)/C=C/c1ccccc1 (stereo not drawn),-23.7% (inactive),
CCCCCCCCCCCCN(CCO)CCO,,7.73 µM (active)
C=C(c1ccc(C(=O)O)cc1)c1cc2c(cc1C)C(C)(C)CCC2(C)C,,inactive
Cc1ccc2ccc3cccc4ccc1c2c34,-6.06% (inactive),
CC(C)=CCCC(C)CCOC(=O)C(C)C (stereo not drawn),-0.0962% (inactive),
CC=O,,4.57 µM (active)
CC(C(O)c1ccccc1)N(C)CCOC(c1ccccc1)c1ccccc1 (stereo not drawn),,1.69 µM (active)
Clc1ccc(C(Cn2ccnc2)OCc2ccsc2Cl)c(Cl)c1 (stereo not drawn),,9.52 µM (active)
CCCSS/C(CCO)=C(\C)N(C=O)Cc1cnc(C)nc1N,,12 µM (active)
COc1cc(C(=O)NS(=O)(=O)c2ccccc2C)ccc1Cc1cn(C)c2ccc(NC(=O)OC3CCCC3)cc12,-2.94% [at 35.3 µM] (inactive),
CC(=O)Oc1ccc(C2(c3ccc(OC(C)=O)cc3)Oc3ccccc3NC2=O)cc1,-21.8% [at 35.3 µM] (inactive),
Clc1cccnc1,0.28% (inactive),
Cc1ccc(N)cc1O,1.43% (inactive),
O=S(O)O,4.11% [at 15.8 µM] (inactive),
Nc1cc(Cl)c([N+](=O)[O-])cc1O,6.07% (inactive),
CCCCOCC,6.04% (inactive),
CC(C)(c1cc(Br)c(O)c(Br)c1)c1cc(Br)c(O)c(Br)c1,,inactive
C/C=C/C=N/NC(=O)c1ccncc1,0.135% [at 35.3 µM] (inactive),
CCOC(OCC)C(=O)c1ccccc1,5.41% (inactive),
CC(C)c1cccc(C(C)C)c1N1C(=O)c2ccc(O)cc2C1=O,-4.17% (inactive),
COc1ccc2sc(C(=O)Nc3nnn[nH]3)c(OC(C)C)c2c1,-0.252% (inactive),
C[n+]1c2cc(N)ccc2cc2ccc(N)cc21 (tested in a mixture with another compound),4.63% [at 35.3 µM] (inactive),
CCN(CC)CCSC(=O)C(c1ccccc1)c1ccccc1,,2.68 µM (active)
